Bioassay records (PubChem)
An excerpt weighted towards active compounds, which were near 11% of everything screened.
JMJD2A Tudor – JMJD2A Tudor domain (human) inhibition; O75164; AlphaScreen JMJD2A-Tudor / H3K4me3 peptide binding; Potency, µM (highest dose often 114 µM), most hits filed as inhibitors; 4.4% of 390,000 active; AID 504339; further: nearly all actives have a fitted effect of over 50% in size
HP1b chromo inh – HP1-beta chromodomain-methylated histone interaction inhibition; P83916; AlphaScreen HP1-beta / biotin-H3K9me3 peptide binding; Potency, µM (series often up to 114 µM), most hits filed as inhibitors; 0.56% of 390,000 active; AID 540317; further: nearly all actives have a fitted effect of over 70% in size
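Compound inhibition of the preformed complex between 50 nM HP1-beta and 50 nM biotinylated H3K9me3 peptide was read by AlphaScreen. Buffer was PBS pH 7.4 with 0.01% Tween-20. Incubations ran 30 min at room temperature, with 10 ug/mL donor/acceptor beads.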
BAZ2B block – inhibitors of human BAZ2B bromodomain. Q9UIF8. AlphaScreen BAZ2B-H3K14Ac peptide displacement. Potency, µM (series often up to 114 µM), hits mostly inhibitors. 4.4% of 360,000 active. AID 504333; further: nearly all actives have a fitted effect of over 60% in size
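Protein-peptide AlphaScreen: BAZ2B 50 nM, b-H3K14Ac 50 nM, 1x PBS pH 7.4 + 0.01% Tween-20. Preincubation 30 min RT; cpd 30 min RT (top 110 uM); beads 20 min RT, light-protected.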
G9a block – G9a (human) methyltransferase inhibition. Potency, µM (highest dose often 102 µM), usual class: inhibitors. Q96KQ7. 8.8% of 350,000 active. G9a H3K9 monomethylation, AlphaScreen, 2 h; further: nearly all actives have a fitted effect of over 75% in size
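Methyltransferase reactions run at room temperature for 2 h (20 nM enzyme, 500 nM biotin-H3K9 peptide, 20 uM SAM) after a 15 min compound preincubation; product detected by AlphaScreen beads and anti-H3K9me1 antibody.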
L3MBTL1 inh – inhibitors of human L3MBTL1 | AlphaScreen L3MBTL1–H3K9me1 peptide binding | Potency, µM (doses to about 57.1 µM), hits mostly inhibitors | 0.66% of 230,000 active | Q9Y468; further: nearly all actives have a fitted effect of over 60% in size
Target sequence (Q9Y468 whole entry, looked up): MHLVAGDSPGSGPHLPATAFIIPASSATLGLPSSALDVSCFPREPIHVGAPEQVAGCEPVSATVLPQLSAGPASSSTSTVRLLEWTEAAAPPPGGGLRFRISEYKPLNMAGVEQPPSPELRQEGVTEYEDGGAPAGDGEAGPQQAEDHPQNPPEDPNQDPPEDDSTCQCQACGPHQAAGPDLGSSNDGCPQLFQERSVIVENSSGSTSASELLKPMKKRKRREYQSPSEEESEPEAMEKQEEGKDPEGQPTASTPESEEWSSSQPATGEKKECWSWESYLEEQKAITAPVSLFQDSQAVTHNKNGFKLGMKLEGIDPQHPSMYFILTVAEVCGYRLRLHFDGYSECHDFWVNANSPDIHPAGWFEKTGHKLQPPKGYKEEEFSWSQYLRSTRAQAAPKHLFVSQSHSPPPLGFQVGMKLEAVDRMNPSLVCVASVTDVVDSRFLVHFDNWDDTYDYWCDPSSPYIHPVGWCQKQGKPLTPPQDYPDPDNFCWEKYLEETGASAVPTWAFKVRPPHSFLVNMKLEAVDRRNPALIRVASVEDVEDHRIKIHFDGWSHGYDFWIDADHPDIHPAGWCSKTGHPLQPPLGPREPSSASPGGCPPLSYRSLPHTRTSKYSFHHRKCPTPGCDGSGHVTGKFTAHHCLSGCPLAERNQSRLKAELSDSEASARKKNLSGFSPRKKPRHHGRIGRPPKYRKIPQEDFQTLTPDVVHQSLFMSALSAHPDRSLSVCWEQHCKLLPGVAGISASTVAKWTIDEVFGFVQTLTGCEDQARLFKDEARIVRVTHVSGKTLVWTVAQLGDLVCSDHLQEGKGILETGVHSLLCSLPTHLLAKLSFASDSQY
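Read-out is AlphaScreen signal from streptavidin donor and nickel chelate acceptor beads (10 ug/mL final each) bridging L3MBTL1 (50 nM) and biotinylated K9-monomethylated H3(1-15) peptide (75 nM), after 30 min compound exposure at room temperature.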
Hits are given with their value; – = inactive; ? = inconclusive; · = no result shown; ! = not confirmed by another sample; [ ] = dose if it differs, or a comment. The call rests on the fitted dose curve; in most records, active means well fitted inhibition curve with a large enough effect; inconclusive means small, poorly fitted or top-dose-only effect; inactive means no such curve, though single readings can be large or run the other way.

SMILES	JMJD2A Tudor	HP1b chromo inh	BAZ2B block	G9a block	L3MBTL1 inh
O=C(O)C1Nc2c(O)cc(Cl)c([N+](=O)[O-])c2C2C=CCC12 (stereo unspecified)	11µM	4.5µM	1.4µM	2.8µM	0.32µM
COC(=O)c1cc(CN2C(=O)c3ccccc3C2=O)c(O)c([N+](=O)[O-])c1	–	–	56.2µM	–	·
NC(=O)c1ccc(SCC(=O)OCC(=O)N2CCCCC2)c([N+](=O)[O-])c1	–	–	–	50.1µM	–
CCOCCCNC(=O)c1cc(=O)[nH]c2ccc(S(=O)(=O)N3CCCC3)cc12	–	–	–	–	·
COc1ccc(N2CCN(CC(=O)N3c4ccccc4CC3C)CC2)cc1 (stereo unspecified)	2.8µM	25µM	35µM	8.9µM	·
O=C(O)C(Cc1cn[nH]n1)=NO	7.94µM	?	25.1µM	6.31µM	–
CCCCCCCN(c1ccccc1)[C@@H]1C[C@H]2CCCC(=O)N3CC[C@@H](C1)[C@@H]23	45µM	–	·	·	·
Cc1cccc(C2Nc3cccc4cccc(c34)N2)c1	?	?	?	35µM	·
COc1ccc(NC(=O)CN2CCN(Cc3ccccc3)S2(=O)=O)c(OC)c1	–	–	–	–	·
CCOc1cc(/C=N/Nc2cc(C)nc(-n3nc(C)cc3C)n2)ccc1O	?	–	?	45µM	?
CC(=O)N1c2ccc(S(=O)(=O)NCC3CCC(C(=O)Nc4cc(C)ccc4C)CC3)cc2CC1C (stereo unspecified)	–	–	–	–	·
Cc1ccccc1NC(=O)c1c(C)oc2ccc(O)c(CN3CCCC(C)C3)c12 (stereo unspecified)	–	–	–	–	·
CC1CCCN(S(=O)(=O)c2ccc(C(=O)NC(C)c3ccccc3)cc2)C1 (stereo unspecified)	–	–	–	17.8µM	–
O=C(O)CC1Sc2nc3ccccc3n2C1=O (stereo unspecified)	–	–	–	45µM	·
Cc1cccn2c(=O)c3cc(C(=O)NC4CCCC4)c(=N)n(Cc4ccc(F)cc4)c3nc12	–	–	–	–	·
COc1ccc(C(=O)N/N=C(\C)c2ccccn2)cc1OC	22.4µM	–	7.94µM	·	·
CCOc1cc(C#N)c(NC(=O)Cn2nnc(-c3ccc(C)cc3)n2)cc1OCC	–	–	–	–	·
O=C(Nc1ccc(C(=O)N2CCN(c3ccccc3)CC2)cc1)c1nsc2ccccc12	–	–	–	?	·
COc1ccc(C(=O)NCC(=O)OCC(=O)c2ccc3ccccc3c2)cc1	–	–	·	·	·
COc1ccc2sc(/C=C/c3ccccc3O)[n+](C)c2c1	?	–	?	44.7µM	–
CCCn1c(=O)c2sccc2n2c(CCCC(=O)N3CCN(c4ccccc4OC)CC3)nnc12	–	–	–	–	·
CC1(C)CC(N2CCN(Cc3ccccc3)CC2)=CC(=[N+]2CCCCC2)C1	18µM	71µM	–	?	·
CC(=O)N1CCN(c2ccccc2NC(=O)COc2ccc(Br)cc2)CC1	–	–	–	–[12.7 µM]	–
O=C(c1cccc(F)c1)N1CCN(C2CCCCC2)CC1	22µM	?	50µM	22µM	·
CCOc1ccc(C(=S)N2CCCC2)cc1	–	–	–	–[2.33 µM]	·
SMILES	JMJD2A Tudor	HP1b chromo inh	BAZ2B block	G9a block	L3MBTL1 inh
NNC(=O)c1ccc(CSc2n[nH]c(=O)[nH]c2=O)cc1	–	–	–	4µM	–
COc1ccccc1C(=O)N1CCC(N2CCN(c3ccccc3)CC2)CC1	2.5µM	?	50µM	35µM	–
COc1ccc(Br)cc1C1NC(=O)c2c(sc3c2CCN(C)C3)N1 (stereo unspecified)	–	–	–	–	–
CNC(=O)[C@H]1O[C@@H](n2cnc3c(NCc4ccc(N)cc4)ncnc32)[C@H](O)[C@H]1O	·	·	·	–[12.7 µM]	·
CCN(CC)CCNC(C(=O)Nc1cc(C(F)(F)F)ccc1Cl)c1ccccc1 (stereo unspecified)	–	–	?	10µM	–
Cc1ccc(-c2nc(CS(=O)CC(=O)NCc3ccccc3)c(C)o2)cc1 (stereo unspecified)	–	–	–	50µM	·
COc1cc(-c2nnn(CC(=O)Nc3ccc(OC(F)(F)F)cc3)n2)cc(OC)c1OC	–	–	–	–	·
O=C(NCSc1ccncn1)c1ccccc1	20µM	–	?	?	–
CCCCC[C@H](CC(=O)NO)C(=O)N[C@H](C(=O)N1CCC[C@H]1CO)C(C)C	·	·	·	9.5µM!	·
O=c1c(NCCc2ccc(Cl)cc2)nccn1-c1ccccc1	–	–	–	–	·
Cc1cccc2sc(N(CCCN(C)C)C(=O)c3nc4ccccc4s3)nc12	–	–	–	10µM	–
O=C1C2=C(C(c3ccccc3)=NCCN2)C(c2cccc([N+](=O)[O-])c2)N1c1ccccc1 (stereo unspecified)	45µM	–	–	–	–
O=c1cc(CSc2ncn[nH]2)[nH]c2c(Cl)cccc12	–	–	–	–	·
COc1cccc(-c2cc3c(=O)n(-c4ccccc4)c(=S)[nH]c3s2)c1	–	–	–	?	–
COc1ccc2[nH]c(O)c(N=NC(=O)Cc3cccs3)c2c1	28.2µM	–	35.5µM	–	·
O=C(CCc1c[nH]c2ccccc12)N1CCN(S(=O)(=O)c2ccc(F)cc2)CC1	–	–	–	?	–
CCOC(=O)N1CCN(C(=O)c2oc3ccc(S(=O)(=O)N4CC(C)CC(C)C4)cc3c2C)CC1 (stereo unspecified)	–	–	–	–[0.501 µM]	–
Cc1[nH]c(=S)c(C#N)c(C)c1CCC#N	20µM	–	–	2.82µM	·
COc1ccc(OC)c(CNS(=O)(=O)c2c(C(=O)N3CCCCCC3)c(C)n(C)c2C)c1	–	–	–	–	·
Cc1cccc(N2CCN(CC(O)COc3ccc4ccccc4c3)CC2)c1 (stereo unspecified)	–	–	·	·	·
O=C(CCc1nc2ccccc2[nH]1)NCc1ccc2c(c1)OCO2	–	–	–	–	–
O=C(O)C(O)C(O)C(O)C(O)C(=O)O (stereo unspecified)	·	·	·	–[2.33 µM]	·
CC(=O)c1ccc(NC(=O)COC(=O)Cc2ccsc2)cc1	–	–	·	·	–
CCc1c(C)sc(NC(=O)CN2CCN(C(=O)c3ccco3)CC2)c1C(=O)OC	?	–	?	79.4µM	·
C/C(=N\NC(=O)c1cc(O)ccc1O)c1cccc(NC(=O)c2ccc(Cl)cc2)c1	?	?	?	16µM	·
O=C(O)c1cccnc1Sc1ccccc1Cl	–	–	?	·	–
O=C(Nc1ccc(F)cc1)c1ccc(-n2cnnc2)cc1	–	–	–	–	·
CCOC(=O)c1c(NC(=O)c2cc(-c3ccc(O)cc3)on2)sc(C(C)=O)c1C	–	–	–	22.4µM	–
C=CCOC(=O)/C=C/C(=O)NC(N)=O	?	17.8µM	–	8.91µM	·
